Bioassay records deposited in PubChem by National Center for Advancing Translational Sciences (NCATS).
Shown are actives, neighbours in structure and some others; about 7.3% of the full set was active somewhere.
FLuc modulator: qHTS profiling assay for firefly luciferase inhibitor/activator using purifed enzyme and Km concentrations of substrates (counterscreen for miR-21 project) | Luciferin 4-monooxygenase (Photinus pyralis), P08659 | purified FLuc, Km substrates, luminescence inhibition | Potency, µM (series often up to 57.5 µM), actives largely listed as inhibitors | hit rate 6.9% among 360,000; note: nearly all actives have a fitted effect of over 55% in size
Target sequence (P08659 whole entry, looked up): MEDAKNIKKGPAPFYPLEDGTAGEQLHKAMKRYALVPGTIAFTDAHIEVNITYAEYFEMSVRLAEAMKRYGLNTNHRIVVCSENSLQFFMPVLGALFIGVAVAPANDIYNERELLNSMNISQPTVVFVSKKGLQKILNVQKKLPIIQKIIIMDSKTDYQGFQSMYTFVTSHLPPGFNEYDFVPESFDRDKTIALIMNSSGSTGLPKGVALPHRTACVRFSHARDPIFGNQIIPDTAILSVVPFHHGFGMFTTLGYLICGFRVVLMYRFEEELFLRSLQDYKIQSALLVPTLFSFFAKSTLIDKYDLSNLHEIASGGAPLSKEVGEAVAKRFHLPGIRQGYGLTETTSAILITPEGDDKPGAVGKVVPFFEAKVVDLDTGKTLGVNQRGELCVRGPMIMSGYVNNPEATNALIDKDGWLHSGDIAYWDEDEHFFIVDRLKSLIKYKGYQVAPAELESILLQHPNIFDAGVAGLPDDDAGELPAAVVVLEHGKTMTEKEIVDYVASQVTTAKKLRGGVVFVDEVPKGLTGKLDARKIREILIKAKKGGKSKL
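Purified P. pyralis luciferase, 10 nM final, with Km-level 10 uM D-luciferin and 10 uM ATP in 50 mM Tris acetate pH 7.5, 10 mM Mg acetate, 0.01% Tween-20, 0.05% BSA; 6-point qHTS titration about 60 µM downward; luminescence read.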
Rab9 promoter act: qHTS Assay for Rab9 Promoter Activators | Huh7 Rab9 promoter-luciferase reporter, luminescence, 24 h | hit rate 2.8% among 320,000 | Potency, µM (series often up to 9.22 µM), hits mostly activators; note: nearly all actives have a fitted effect of over 60% in size
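Luminescence read-out: Huh7 cells stably expressing Rab9-luciferase, treated 24 h with compound at 37 °C, then lysed with luciferase reagent for 10 min at ambient before reading.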
ELG1 genotox: qHTS screen for small molecules that induce genotoxicity in human embryonic kidney (HEK293T) cells expressing luciferase-tagged ELG1; HEK293T ELG1-luciferase reporter, luminescence, 16 h; Potency, µM (top dose mostly 46 µM), hits mostly activators; hit rate 1.3% among 330,000; AID 504466, 2011; note: nearly all actives have a fitted effect of over 60% in size
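DMSO vehicle served as control against compound-treated ELG1-luciferase HEK293T cells; exposure lasted 16 hr at 37 °C and 5% CO2, followed by ONE-Glo luminescence detection after 30 min.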
p53 reactivation: qHTS assay for re-activators of p53 using a Luc reporter | H1299 p53-A138V BP100-luciferase reporter, luminescence, 24 h | Potency, µM (doses to about 92.2 µM), hits mostly activators | hit rate 0.063% among 320,000; note: nearly all actives have a fitted effect of over 45% in size
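p53-null H1299 cells stably carrying temperature-sensitive p53-A138V and a BP100-luciferase reporter were pinned with compounds (4-point, 1:5 series) and held 24 hrs at 37 deg C. Luminescence was read 10 min after detection reagent.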
NPC1 promoter act: qHTS Assay for NPC1 Promoter Activators | AID 485313, 2010 | Potency, µM (series often up to 9.22 µM), most hits filed as activators | hit rate 2.4% among 320,000 | Huh7 NPC1 promoter luciferase reporter, 24 h; note: nearly all actives have a fitted effect of over 60% in size
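Huh7 reporter cells (NPC1 promoter driving luciferase) are dosed with compound for 24 h at 37 °C, 5% CO2; luciferase detection reagent is then added and luminescence measured after 10 min at ambient temperature.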
SMN2 splice enh: qHTS Assay for Enhancers of SMN2 Splice Variant Expression. HEK293 SMN2-luciferase splicing reporter, luminescence, 30-36 h. Potency, µM (top dose mostly 46.1 µM), most hits filed as activators. hit rate 2.8% among 210,000. AID 1458, 2008; note: nearly all actives have a fitted effect of over 55% in size
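qHTS luciferase splicing reporter: luminescence rises when SMN2 exon 7 is included in transfected HEK293 cells. Compound exposure lasted 30-36 h at 37C, with 4.5 mM final sodium butyrate as control, followed by a ONE-Glo read.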
A number is an active result; [ ] = dose if it differs, or a comment. Calls come from the whole dose curve; as a rule, active = well fitted curve in the direction sought with a large enough effect; inconclusive = small, poorly fitted or top-dose-only effect, or another doubt; inactive = no such curve, though single readings can be large; an effect the other way counts as inactive or inconclusive.

`N/C(=N\OC(=O)c1ccc(Cl)cc1)c1nonc1N` gave FLuc modulator 1.7µM, Rab9 promoter act inactive, ELG1 genotox inactive, p53 reactivation inactive, NPC1 promoter act inactive and SMN2 splice enh inactive.
For CCOc1ccc2nc(N3CCC(C(=O)NC4CCCCC4)CC3)sc2c1 the results were FLuc modulator inconclusive, Rab9 promoter act inactive, ELG1 genotox inactive, p53 reactivation inactive and NPC1 promoter act inactive.
For CCCCOc1ccc(NC(=O)Nc2nnc(C)s2)cc1 the results were FLuc modulator inconclusive, Rab9 promoter act inactive, ELG1 genotox inactive, p53 reactivation inactive and NPC1 promoter act inactive.
For O=C(Nc1cccc(-c2cn3cccnc3n2)c1)c1ccc2c(c1)OCO2 the results were FLuc modulator 12µM, Rab9 promoter act inactive, ELG1 genotox inactive, p53 reactivation inactive, NPC1 promoter act inactive and SMN2 splice enh inactive.
O=C1CC(c2ccc(O)c(O)c2)Oc2cc(O)cc(O)c21 (stereo unspecified) was read as FLuc modulator inactive, Rab9 promoter act inactive, ELG1 genotox inactive, p53 reactivation inactive, NPC1 promoter act inactive and SMN2 splice enh inactive.
`S=C(NCc1ccccc1)Nc1ccc(Oc2ccccc2)cc1` gave FLuc modulator inactive, Rab9 promoter act inactive, ELG1 genotox inactive, p53 reactivation inactive and NPC1 promoter act inactive.
For CC(=O)Nc1ccc(-c2csc(Nc3cccc(C)n3)n2)cc1 the results were FLuc modulator 9.53µM, Rab9 promoter act 1.58µM, ELG1 genotox inactive, p53 reactivation inactive and NPC1 promoter act 1.78µM.
`O=C(OCC(=O)c1cccs1)c1ccccc1` gave FLuc modulator 0.95µM, Rab9 promoter act inactive, ELG1 genotox inconclusive, p53 reactivation inactive, NPC1 promoter act inactive and SMN2 splice enh inactive.
Cc1cc(N2CCN(C(=O)c3cccs3)CC2)c(F)cc1[N+](=O)[O-] was read as FLuc modulator inactive, Rab9 promoter act inactive, ELG1 genotox inactive and NPC1 promoter act inactive.
Cc1c(C)n(CCc2ccccc2)c2ncnc(NCCO)c12 was read as FLuc modulator 17µM, Rab9 promoter act 1.8µM, ELG1 genotox inconclusive, p53 reactivation inactive and NPC1 promoter act 3.5µM.
For O=[N+]([O-])c1ccc(S(=O)(=O)Nc2nc(-c3ccccc3)cs2)cc1 the results were FLuc modulator inactive, Rab9 promoter act inactive, ELG1 genotox inactive, p53 reactivation inactive and NPC1 promoter act inactive.
For Cc1ccc(-c2nsc(NC(=O)c3oc4cc(C)c(Cl)cc4c3C)n2)cc1 the results were FLuc modulator inactive and SMN2 splice enh inactive.
CC(C)(C)c1ccc(C(=O)NC(=S)Nc2nc3c(s2)CCCC3)cc1 was read as FLuc modulator 5.4µM, Rab9 promoter act inconclusive, ELG1 genotox inconclusive, p53 reactivation inconclusive, NPC1 promoter act inactive and SMN2 splice enh inactive.
Screening CC1CCC(NC(=O)c2ccc(NC(=O)CC3SC(N4CCCC4)=NC3=O)cc2)CC1 (stereo unspecified) returned FLuc modulator inconclusive, Rab9 promoter act 2.2µM, ELG1 genotox inactive, p53 reactivation inconclusive and NPC1 promoter act 2.5µM.
For O=S(=O)(c1ccccc1)c1nc(-c2ccc(Cl)cc2Cl)oc1N1CCCCCC1 the results were FLuc modulator inactive and SMN2 splice enh inactive.
`C[C@@]1(C(=O)O)CCC[C@@H]1C(=O)O` gave SMN2 splice enh inactive[9.22 µM].
`COc1ccc(/C=N/NC(=O)c2cccc(NC(=O)c3ccccc3Cl)c2)c(OC)c1` gave FLuc modulator 4.26µM, Rab9 promoter act inactive, ELG1 genotox inactive, p53 reactivation inactive, NPC1 promoter act inactive and SMN2 splice enh inactive.
For CCCCc1c(C)c2ccc(OCC(C)=O)cc2oc1=O the results were FLuc modulator 19µM, Rab9 promoter act 2.8µM, ELG1 genotox 5.2µM, p53 reactivation inconclusive, NPC1 promoter act 3.2µM and SMN2 splice enh 16µM.
For COc1cccc(Cn2c(=O)c(-c3ccc(F)c(F)c3)nc3cncnc32)c1 the results were SMN2 splice enh inactive.
O=C(N/N=C/c1ccc(O)cc1)c1cc(-c2ccccc2)nc2ccccc12 was read as FLuc modulator 5.4µM, Rab9 promoter act inactive, ELG1 genotox inactive, p53 reactivation inactive and NPC1 promoter act inactive.
`Cc1ccc(S(=O)(=O)CC(=O)c2ccc3c(c2)OCCO3)cc1` gave FLuc modulator 13µM, Rab9 promoter act inconclusive, ELG1 genotox inactive, p53 reactivation inconclusive and NPC1 promoter act inconclusive.
For O=C(CS(=O)(=O)c1cccc2nsnc12)NCc1ccccc1Cl the results were FLuc modulator inactive.
Screening CCc1c(C)sc(NC(=O)c2cc(C)on2)c1C#N returned FLuc modulator 12µM, Rab9 promoter act inconclusive, ELG1 genotox inconclusive, p53 reactivation inactive, NPC1 promoter act inconclusive and SMN2 splice enh inactive.
For COc1cccc(Nc2nc(C)nc3c2oc2ccccc23)c1 the results were FLuc modulator inconclusive, Rab9 promoter act inactive, ELG1 genotox inactive, p53 reactivation inactive and NPC1 promoter act inactive.
Screening CC(C)Oc1ccc(CNC(=O)Cn2nc(N3CCN(c4ccccc4)CC3)ccc2=O)cc1 returned FLuc modulator inactive.
`O=C(COc1ccc(Br)cc1Cl)Nc1ncn[nH]1` gave FLuc modulator 2.13µM and SMN2 splice enh inconclusive.
For COc1ccc(C(=O)NCCC2=CCCCC2)cc1OC the results were FLuc modulator inconclusive, Rab9 promoter act inconclusive, ELG1 genotox inconclusive, p53 reactivation inconclusive, NPC1 promoter act inactive and SMN2 splice enh inactive.
For CC(C)(C)c1ccc(C(=O)Nc2cccc(-n3cnnn3)c2)cc1 the results were FLuc modulator 0.6µM, Rab9 promoter act inconclusive, ELG1 genotox inactive, p53 reactivation inconclusive and NPC1 promoter act inconclusive.
Screening O=C(NCc1cccs1)c1ccc(Cn2c(SCc3ccccc3)nc3cccnc32)cc1 returned FLuc modulator 6.7µM.
COC(=O)c1cc(C(=O)Nc2nc3ccccc3[nH]2)cc([N+](=O)[O-])c1 was read as FLuc modulator 4.8µM, Rab9 promoter act inactive, ELG1 genotox inactive, p53 reactivation inactive and NPC1 promoter act inactive.
`CCOc1ccc(NC(=O)CNC(=O)Cc2ccccc2)cc1` gave FLuc modulator inactive, Rab9 promoter act inactive, ELG1 genotox inactive, p53 reactivation inactive and NPC1 promoter act inactive.
Screening C/C(=N/N1CCN(c2ccccn2)CC1)c1cccc([N+](=O)[O-])c1 returned FLuc modulator inactive, Rab9 promoter act inactive, ELG1 genotox inactive, p53 reactivation inactive, NPC1 promoter act inactive and SMN2 splice enh inactive[1.84 µM].
`COc1ccc(OC)c(NC(=O)c2cc3ccccc3cc2OC)c1` gave FLuc modulator 24µM, Rab9 promoter act inactive, ELG1 genotox inactive and NPC1 promoter act inactive.
